Test results published in PubChem BioAssay.
Results filed as inconclusive are left out. Calls of active or inactive are those of the source.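 The calls were made as follows, unless noted: active = differentiation response of at least 50%, scaled between solvent and reference control, from cells with both markers; inactive = the rest.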

Key:
[1] = yeast TOR pathway RPL19A-GFP modulators, primary screen, cell-based, S. cerevisiae, multiplex flow cytometry (AID 1862; in the data active = percent of DMSO control GFP below about 86%;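 also: lower values mimic rapamycin by blocking the RPL19A rise seen in DMSO cells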); conditions: S. cerevisiae RPL19A-GFP strain, flow cytometry fluorescence, 3 h; at 10 µM; stronger effect = lower value
[2] = modulators of MEP2-GFP levels in yeast, primary screen, S. cerevisiae, multiplex flow cytometry (AID 1867;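 active = GFP response, as percent of the DMSO control, above the screen-wide mean plus 3 SD, about 139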;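 also: median GFP channel fluorescence of barcode-gated MEP2-GFP cells measured by flow cytometry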); conditions: S. cerevisiae MEP2-GFP strain, 3 h, at 10 µM, stronger effect = higher value, 100% means same as DMSO wells
[3] = modulators of CIT2-GFP expression in yeast, primary screen, S. cerevisiae, GFP fusion, multiplex flow cytometry (AID 1870;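 active = percent response above a set limit, the screen-wide mean plus 3 SD, cut at about 130% in these data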;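 also: barcoded CIT2-GFP strain pooled with four other GFP strains with rapamycin as positive control; median GFP fluorescence per well over plate mean of DMSO wells so 100% = DMSO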); conditions: 3 h, at 10 µM, stronger effect = higher value
[4] = modulators of LAP4-GFP expression in yeast, primary screen, S. cerevisiae, multiplex flow cytometry (AID 1873;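 active = GFP signal, as percent of the solvent control, above the screen mean plus 3 SD, about 149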); conditions: 3 h, at 10 µM, stronger effect = higher value
[5] = modulators of AGP1-GFP expression in yeast TOR pathway, primary screen, cell-based, multiplex flow cytometry, S. cerevisiae (AID 1887;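 active = GFP signal above the screen-wide mean plus 3 SD, that is over about 124.5% of the solvent control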;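 also: AGP1-GFP fusion strain of S. cerevisiae within a five-strain barcoded multiplex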); conditions: 3 h, at 10 µM, stronger effect = higher value
[6] = inhibitors of CD8+ T cell-vesicle binding, pilot screen, LFA-1/ICAM-1 modulator project, MLPCN validation set, flow cytometry (AID 2523;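 active = response below a set limit, under 55% cells CD8-positive and vesicle-bound, and CD8 cells' 90th-percentile brightness under 279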;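 as to vesicle binding response: mean PE anti-B7-1 fluorescence of CD8+ cells relative to row control; 100% = QL9-loaded vesicles with DMSO vehicle in the same plate row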); conditions: 2C mouse CD8+ T cells, at 7 µM, stronger effect = lower value; double positive events: measured here: CD8+/vesicle+ event percentage
[7] = target: Integrin beta-1 (Homo sapiens) + Integrin alpha-4 (Homo sapiens) (UniProt P13612+P05556); assay: inhibition of HUTS-21 binding to VLA-4, pilot screen, VLA-4 allosteric modulator project, U937 cells, HUTS-21 mAb, flow cytometry, validation set (AID 2674;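 active = inhibition above 50%, about 3 SD of the validation set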;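 also: antibody binding induced by the VLA-4 ligand LDV present at three times its Kd; 0% = LDV ligand with antibody and no compound and 100% = antibody without LDV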); conditions: HUTS-21 LIBS mAb binding, at 6.7 µM, stronger effect = higher value, binding induced by LDV ligand
Sequence of Integrin beta-1 (Homo sapiens) + Integrin alpha-4 (Homo sapiens) (P05556 whole entry, looked up): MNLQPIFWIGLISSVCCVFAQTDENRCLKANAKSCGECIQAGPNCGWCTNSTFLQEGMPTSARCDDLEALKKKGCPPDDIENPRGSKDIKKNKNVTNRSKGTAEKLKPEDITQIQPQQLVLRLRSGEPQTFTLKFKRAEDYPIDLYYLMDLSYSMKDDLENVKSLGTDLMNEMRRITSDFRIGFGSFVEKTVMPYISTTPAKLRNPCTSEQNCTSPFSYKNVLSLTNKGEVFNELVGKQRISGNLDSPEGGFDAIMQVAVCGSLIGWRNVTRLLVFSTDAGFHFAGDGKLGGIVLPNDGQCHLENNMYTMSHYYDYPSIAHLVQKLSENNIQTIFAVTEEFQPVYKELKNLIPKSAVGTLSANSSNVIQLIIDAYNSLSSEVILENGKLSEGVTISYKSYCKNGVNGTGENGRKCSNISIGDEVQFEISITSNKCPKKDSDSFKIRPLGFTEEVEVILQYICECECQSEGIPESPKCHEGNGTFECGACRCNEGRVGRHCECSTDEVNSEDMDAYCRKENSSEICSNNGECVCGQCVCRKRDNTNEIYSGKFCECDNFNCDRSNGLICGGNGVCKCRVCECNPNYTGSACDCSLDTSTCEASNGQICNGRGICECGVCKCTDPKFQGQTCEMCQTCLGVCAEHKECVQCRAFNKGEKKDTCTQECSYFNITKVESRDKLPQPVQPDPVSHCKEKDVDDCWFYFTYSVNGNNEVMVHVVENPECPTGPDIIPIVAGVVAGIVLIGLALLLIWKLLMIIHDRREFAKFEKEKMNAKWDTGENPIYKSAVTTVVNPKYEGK
Sequence of Integrin beta-1 (Homo sapiens) + Integrin alpha-4 (Homo sapiens) (P13612 whole entry, looked up): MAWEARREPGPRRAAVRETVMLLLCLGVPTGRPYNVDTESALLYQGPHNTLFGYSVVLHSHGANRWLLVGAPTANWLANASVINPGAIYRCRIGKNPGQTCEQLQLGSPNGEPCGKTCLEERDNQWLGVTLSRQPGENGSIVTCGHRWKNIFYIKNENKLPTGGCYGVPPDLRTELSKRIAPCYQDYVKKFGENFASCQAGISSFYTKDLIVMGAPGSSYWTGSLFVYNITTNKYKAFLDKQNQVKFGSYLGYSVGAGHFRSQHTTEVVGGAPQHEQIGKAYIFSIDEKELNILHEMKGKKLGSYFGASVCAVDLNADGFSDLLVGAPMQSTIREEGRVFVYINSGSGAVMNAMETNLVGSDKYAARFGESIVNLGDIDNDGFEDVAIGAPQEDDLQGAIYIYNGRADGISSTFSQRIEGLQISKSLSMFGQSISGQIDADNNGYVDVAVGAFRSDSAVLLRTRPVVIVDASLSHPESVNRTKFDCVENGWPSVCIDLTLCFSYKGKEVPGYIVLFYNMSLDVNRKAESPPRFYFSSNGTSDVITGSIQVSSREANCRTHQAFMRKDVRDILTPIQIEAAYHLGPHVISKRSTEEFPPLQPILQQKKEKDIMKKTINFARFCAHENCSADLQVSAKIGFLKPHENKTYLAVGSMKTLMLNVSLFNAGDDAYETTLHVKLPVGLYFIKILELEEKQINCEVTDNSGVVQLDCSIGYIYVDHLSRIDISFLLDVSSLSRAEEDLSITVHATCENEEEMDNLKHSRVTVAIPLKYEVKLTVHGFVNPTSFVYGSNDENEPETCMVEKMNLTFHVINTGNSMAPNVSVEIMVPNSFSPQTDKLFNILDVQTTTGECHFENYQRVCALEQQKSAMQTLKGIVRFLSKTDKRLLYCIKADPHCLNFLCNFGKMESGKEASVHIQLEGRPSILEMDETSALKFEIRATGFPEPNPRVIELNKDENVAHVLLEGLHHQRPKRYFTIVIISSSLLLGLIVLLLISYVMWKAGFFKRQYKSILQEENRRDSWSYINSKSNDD

[8] = superoxide lowering in aged yeast cells, pilot screen, validation compound set (AID 2706;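 active = superoxide response below 65% of plate, a cut near 3 SD across the whole screen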;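 also: yeast exposed to compound for one week at 30 degrees C before staining; 100% = mean of all compound wells on the same plate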); conditions: S. cerevisiae aging, superoxide DHE fluorescence; at 10 µM; stronger effect = lower value
[9] = target: Beta-adrenergic receptor kinase 1 (Homo sapiens) (UniProt P25098); assay: GRK2 binders displacing RNA aptamer, biochemical, validation, human GRK2, bead flow cytometry (AID 488806;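 active = aptamer binding inhibition above 30%, about 3 SD of noise from non-fluorescent compounds; inactive = inhibition at or below 30%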); conditions: bead-bound GRK2, FAM-aptamer displacement, at 10 µM, stronger effect = higher value
Sequence of Beta-adrenergic receptor kinase 1 (Homo sapiens) (P25098 whole entry, looked up): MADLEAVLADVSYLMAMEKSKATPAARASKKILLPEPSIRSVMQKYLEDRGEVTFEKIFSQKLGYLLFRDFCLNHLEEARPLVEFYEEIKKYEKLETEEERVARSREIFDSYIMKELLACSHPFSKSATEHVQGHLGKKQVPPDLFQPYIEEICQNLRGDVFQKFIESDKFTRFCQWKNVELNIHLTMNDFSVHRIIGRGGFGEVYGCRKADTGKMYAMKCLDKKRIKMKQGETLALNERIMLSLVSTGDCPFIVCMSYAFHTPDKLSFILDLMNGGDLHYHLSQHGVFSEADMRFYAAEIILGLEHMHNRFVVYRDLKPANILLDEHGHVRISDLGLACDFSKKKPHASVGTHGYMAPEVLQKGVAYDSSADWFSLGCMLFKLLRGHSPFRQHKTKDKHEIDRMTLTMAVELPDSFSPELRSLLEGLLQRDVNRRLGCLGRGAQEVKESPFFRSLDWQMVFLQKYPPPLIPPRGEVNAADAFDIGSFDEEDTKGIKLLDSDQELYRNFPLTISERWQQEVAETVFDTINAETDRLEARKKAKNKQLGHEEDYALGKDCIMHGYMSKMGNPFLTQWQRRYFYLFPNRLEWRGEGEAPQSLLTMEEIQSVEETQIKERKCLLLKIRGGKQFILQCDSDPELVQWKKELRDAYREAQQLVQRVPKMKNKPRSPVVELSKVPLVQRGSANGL

[10] = target: Beta-2 adrenergic receptor (Homo sapiens) (UniProt P07550); assay: beta2AR agonists driving receptor internalization, pilot screen, cell-based, FAP fluorogen, flow cytometry, validation set (AID 504459;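 active = percent response above 42, roughly 3 SD of non-fluorescent test compounds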;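 also: agonist-driven loss of surface beta2AR via internalization measured by FAP dye flow cytometry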); conditions: Am2.2-beta2AR cells, FAP surface receptor flow cytometry; at 10 µM; stronger effect = higher value
Sequence of Beta-2 adrenergic receptor (Homo sapiens) (P07550 whole entry, looked up): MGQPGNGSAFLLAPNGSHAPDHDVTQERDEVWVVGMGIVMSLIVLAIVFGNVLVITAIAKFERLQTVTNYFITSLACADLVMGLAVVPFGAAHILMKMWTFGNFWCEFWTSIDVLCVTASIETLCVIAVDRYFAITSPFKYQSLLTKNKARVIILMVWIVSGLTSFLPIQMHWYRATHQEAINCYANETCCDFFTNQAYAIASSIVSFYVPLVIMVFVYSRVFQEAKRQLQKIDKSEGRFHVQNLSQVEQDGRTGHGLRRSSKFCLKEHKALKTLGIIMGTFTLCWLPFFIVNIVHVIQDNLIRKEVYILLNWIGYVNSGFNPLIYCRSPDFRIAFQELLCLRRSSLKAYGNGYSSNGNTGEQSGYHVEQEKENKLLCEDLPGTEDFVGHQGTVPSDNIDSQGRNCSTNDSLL

[11] = target: AP-2 complex subunit beta (Homo sapiens) (UniProt P63010); assay: inhibitors of arrestin peptide binding to AP2, pilot screen, biochemical, validation set, GST-AP2 beads, flow cytometry (AID 504541;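 active = inhibition above 54%, about 3 SD of non-fluorescent compounds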;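 also: AP2 carries R879A mutation and is captured from E. coli lysate; bead-bound FITC arrestin peptide fluorescence measuring arrestin peptide binding to AP2; 0% = DMSO wells and 100% = excess unlabeled arrestin peptide control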); conditions: FITC arrestin peptide, at 10 µM, stronger effect = higher value, AP2 beta2 appendage fragment, R879A mutant
Sequence of AP-2 complex subunit beta (Homo sapiens) (P63010 whole entry, looked up, the tested form may be a part, one chain of several): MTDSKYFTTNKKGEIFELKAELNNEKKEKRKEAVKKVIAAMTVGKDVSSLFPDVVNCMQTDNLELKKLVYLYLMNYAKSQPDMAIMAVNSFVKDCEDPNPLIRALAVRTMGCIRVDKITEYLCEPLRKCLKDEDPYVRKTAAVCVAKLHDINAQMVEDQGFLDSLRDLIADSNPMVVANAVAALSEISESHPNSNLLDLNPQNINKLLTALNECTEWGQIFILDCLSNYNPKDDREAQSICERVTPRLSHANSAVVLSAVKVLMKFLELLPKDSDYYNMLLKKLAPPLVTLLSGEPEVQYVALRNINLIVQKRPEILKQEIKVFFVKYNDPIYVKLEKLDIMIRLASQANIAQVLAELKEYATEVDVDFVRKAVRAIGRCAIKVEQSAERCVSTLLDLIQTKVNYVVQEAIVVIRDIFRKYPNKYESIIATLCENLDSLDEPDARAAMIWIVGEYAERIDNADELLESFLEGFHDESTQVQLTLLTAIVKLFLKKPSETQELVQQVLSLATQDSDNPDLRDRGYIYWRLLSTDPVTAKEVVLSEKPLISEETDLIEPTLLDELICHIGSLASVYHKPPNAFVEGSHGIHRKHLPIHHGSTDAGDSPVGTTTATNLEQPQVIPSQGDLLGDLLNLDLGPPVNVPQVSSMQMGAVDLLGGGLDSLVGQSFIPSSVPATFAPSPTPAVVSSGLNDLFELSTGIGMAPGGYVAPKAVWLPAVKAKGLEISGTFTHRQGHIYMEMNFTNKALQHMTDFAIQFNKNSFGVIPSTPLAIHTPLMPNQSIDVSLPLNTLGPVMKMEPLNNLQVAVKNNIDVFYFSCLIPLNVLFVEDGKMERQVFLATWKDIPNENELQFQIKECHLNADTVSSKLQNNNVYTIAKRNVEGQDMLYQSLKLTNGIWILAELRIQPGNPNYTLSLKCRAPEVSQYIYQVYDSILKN

[12] = yeast V-ATPase proton transport modulators, S. cerevisiae, pHLuorin, HTS validation (AID 504600; in the data active = response above about 15%;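 also: plate controls were DMSO for no effect and reference compound for full effect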); conditions: S. cerevisiae pHLuorin cytosolic pH, at 10 µM, stronger effect = higher value
[13] = tested on: anti-desmoglein-3 scFv antibody binding to human DSG3; assay: inhibitors of anti-DSG3 scFv binding to DSG3, pilot screen, biochemical, validation compound set, bead-based, flow cytometry (AID 588368;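 active = binding below the plate cutoff, the plate median minus 3 SD, with a reading above zero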;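 also: signal is the median channel fluorescence of bead-bound GFP antibody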); conditions: Protein G beads, DSG3-Fc, scFv-GFP binding, at 10 µM, stronger effect = lower value
[14] = inhibitors of fungal efflux pumps CDR1, CDR2, MDR1, pilot screen, validation compound set, multiplex, phenotypic (AID 588506;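 active = efflux inhibition above 0.42, the validation set average plus 4 SD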;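 also: Nile Red retained in cells so higher fluorescence means more efflux inhibition; 0 = negative control wells and 1 = enniatin B 25 µM full block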); conditions: S. cerevisiae pump-expressing triplex, Nile Red efflux flow cytometry; at 10 µM; stronger effect = higher value; the pumps come from Candida albicans
[15] = target: ATP-binding cassette sub-family B member 6 (Homo sapiens) (UniProt Q9NP58); assay: ABCB6 transporter inhibitors, pilot screen, K562-ABCB6 cells, flow cytometry, validation set (AID 588550;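 active = inhibition above the screen-wide mean plus 3 SD, about 51%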;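 also: 0% = DMSO wells and 100% = benzethonium chloride 70 µM positive control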); conditions: K562-ABCB6 porphyrin accumulation, 1 h, at 10 µM, stronger effect = higher value
Sequence of ATP-binding cassette sub-family B member 6 (Homo sapiens) (Q9NP58 whole entry, looked up): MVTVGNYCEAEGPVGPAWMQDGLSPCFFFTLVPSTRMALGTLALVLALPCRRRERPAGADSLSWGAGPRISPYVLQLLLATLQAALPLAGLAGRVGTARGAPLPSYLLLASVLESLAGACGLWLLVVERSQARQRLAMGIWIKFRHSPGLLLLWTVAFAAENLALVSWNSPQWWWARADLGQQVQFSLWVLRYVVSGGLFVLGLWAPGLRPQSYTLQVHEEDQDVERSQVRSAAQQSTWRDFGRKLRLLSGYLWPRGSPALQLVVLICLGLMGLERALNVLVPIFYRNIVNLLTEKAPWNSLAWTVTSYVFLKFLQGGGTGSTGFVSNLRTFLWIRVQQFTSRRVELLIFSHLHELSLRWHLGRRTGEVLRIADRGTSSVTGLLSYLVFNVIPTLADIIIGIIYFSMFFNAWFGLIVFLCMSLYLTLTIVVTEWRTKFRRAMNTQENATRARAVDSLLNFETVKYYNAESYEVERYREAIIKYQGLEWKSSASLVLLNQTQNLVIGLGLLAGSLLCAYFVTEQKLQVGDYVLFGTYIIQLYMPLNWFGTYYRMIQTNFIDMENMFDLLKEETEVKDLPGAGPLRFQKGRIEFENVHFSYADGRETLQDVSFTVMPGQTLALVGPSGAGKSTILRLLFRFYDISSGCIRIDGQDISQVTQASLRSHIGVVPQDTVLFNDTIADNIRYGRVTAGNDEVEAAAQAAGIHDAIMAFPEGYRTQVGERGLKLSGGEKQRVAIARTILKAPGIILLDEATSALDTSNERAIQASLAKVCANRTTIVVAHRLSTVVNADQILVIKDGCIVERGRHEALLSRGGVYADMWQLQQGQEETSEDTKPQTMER

[16] = promoters of myeloid differentiation in arrested cells, primary screen, cell-based, GFP/MAC1 double positive, flow cytometry, validation set (AID 588685); conditions: ER-HoxA9 marrow cells, stronger effect = higher value, normalized: vehicle 0, fulvestrant 100;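 also: compound exposure lasts four days before antibody staining and flow analysis; 0% = DMSO wells and 100% = 5 µM fulvestrant positive control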

Compound | percent of DMSO control GFP [1] | GFP response vs DMSO [2] | percent response of DMSO control [3] | GFP response vs DMSO [4] | GFP response, % of DMSO [5] | double positive events [6] [%] | vesicle binding response [6] | inhibition [7] | superoxide response (% of plate) [8] | aptamer binding inhibition [9] | response [10] | inhibition [11] | response [12] | binding (% of control) [13] | efflux inhibition (fraction of control) [14] | inhibition [15] | differentiation response [16]
CC(=O)c1cccc(NC(=O)N[C@@H](CC(C)C)C(=O)O)c1 | 104% (inactive) | 101% (inactive) | 104% (inactive) | 96.6% (inactive) | 104% (inactive) | 57.9 | 230% (inactive) | -9.79% (inactive) | 109% (inactive) | -2% (inactive) | -0.44% (inactive) | 17.6% (inactive) | -2.05% (inactive) | 99.2% (inactive) | 0.18 (inactive) | 6% (inactive) | 9.04% (inactive)
CCCC(=O)O[C@]1(C(=O)CCl)[C@@H](C)C[C@H]2[C@@H]3CCC4=CC(=O)C=C[C@]4(C)[C@@]3(F)C(=O)C[C@@]21C | 93.7% (inactive) | 134% (inactive) | 111% (inactive) | 85.8% (inactive) | 87.3% (inactive) | 65.1 | 147% (inactive) | 1.61% (inactive) | 98.4% (inactive) | 3% (inactive) | -4.94% (inactive) | 11.3% (inactive) | -7.84% (inactive) | 94.1% (inactive) | 0.23 (inactive) | 8% (inactive) | 0% (inactive)
O=C1OC(Nc2ccc3c(c2)OCO3)c2ccccc21 (stereo not drawn) | 99.4% (inactive) | 105% (inactive) | 93.1% (inactive) | 114% (inactive) | 97.3% (inactive) | 63.1 | 185% (inactive) | -22.2% (inactive) | 99.6% (inactive) | 3% (inactive) | 10.6% (inactive) | -3.85% (inactive) | 0.82% (inactive) | 100% (inactive) | 0.02 (inactive) | -1% (inactive) | 21.8% (inactive)
CN1CCN(CCCN2c3ccccc3Sc3ccc(Cl)cc32)CC1 | 99.3% (inactive) | 102% (inactive) | 97% (inactive) | 113% (inactive) | 120% (inactive) | 61.4 | 179% (inactive) | 63.6% (active) | 70.1% (inactive) | 0% (inactive) | -15% (inactive) | 0.77% (inactive) | 1.39% (inactive) | 106% (inactive) | -0.17 (inactive) | 7% (inactive) | 3.88% (inactive)
CCC1CCc2c(sc(NC(=O)c3cccnc3)c2C(N)=O)C1 (stereo not drawn) | 97.6% (inactive) | 102% (inactive) | 96.4% (inactive) | 108% (inactive) | 107% (inactive) | 64.4 | 252% (inactive) | -38.6% (inactive) | 99.6% (inactive) | 7% (inactive) | -24.4% (inactive) | 5.47% (inactive) | -30.9% (inactive) | 98.3% (inactive) | -0.09 (inactive) | 14% (inactive) | 38.4% (inactive)
CN(C(=O)C(Cl)Cl)c1ccc(OC(=O)c2ccco2)cc1 | 99% (inactive) | 105% (inactive) | 97.8% (inactive) | 98% (inactive) | 96.8% (inactive) | 59.3 | 90.2% (inactive) | -1.49% (inactive) | 94% (inactive) | 4% (inactive) | 5.41% (inactive) | 15.3% (inactive) | -0.32% (inactive) | 99% (inactive) | -0.04 (inactive) | 7% (inactive) | -3.67% (inactive)
COc1c(C=O)c(CCN(C)C(=O)c2ccc(F)cc2)cc2c1OCO2 | 103% (inactive) | 104% (inactive) | 100% (inactive) | 104% (inactive) | 106% (inactive) | 59.6 | 171% (inactive) | 3.14% (inactive) | 115% (inactive) | 4% (inactive) | -22.5% (inactive) | 10.3% (inactive) | 2.09% (inactive) | 109% (inactive) | -0.17 (inactive) | -2% (inactive) | 19.6% (inactive)
CN(C)CCC(c1ccccc1)c1ccccn1 (stereo not drawn) | 97.2% (inactive) | 130% (inactive) | 97.9% (inactive) | 83.6% (inactive) | 86.1% (inactive) | 64.9 | 139% (inactive) | 14.2% (inactive) | 93.1% (inactive) | 3% (inactive) | -2.11% (inactive) | -9.57% (inactive) | -0.43% (inactive) | 97.8% (inactive) | -0.35 (inactive) | 12% (inactive) | 8.19% (inactive)
Fc1ccc(NC(=S)Nc2ccccc2Cl)cc1 | 91.1% (inactive) | 133% (inactive) | 106% (inactive) | 78.7% (inactive) | 93.1% (inactive) | 63.7 | 235% (inactive) | 20% (inactive) | 91.9% (inactive) | 3% (inactive) | -6.11% (inactive) | 10.1% (inactive) | 0.15% (inactive) | 102% (inactive) | 0.37 (inactive) | 12% (inactive) | -1.64% (inactive)
